According to PubChem BioAssay:
Active and inactive are the calls of the source.

Columns and labels:
[1] = small molecules captured by biotinylated probe aFSTL3 – biochemical, small-molecule microarray, fluorescence 635/667, stem cell growth factor project, primary screen (AID 1064); details: higher = more signal;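 also: measures binding of the biotinylated anti-FSTL3 antibody to printed compounds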
[2] = binders from COS7 lysate, DM2A8 probe, primary screen, torsin A project, cell lysate, small-molecule microarray, fluorescence 635/667 (AID 1065); details: higher = more signal, COS7 lysate expressing mutant human TOR1A
[3] = small molecules captured by biotinylated probe aFGF2 – biochemical, small-molecule microarray, fluorescence 635/667, stem cell growth factor project, primary screen (AID 1067); details: higher = more signal;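 also: measures binding of biotinylated aFGF2 protein to printed compounds on slides; z-score merges feature fluorescence and signal-to-noise across triplicate slides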
[4] = small molecules captured by biotinylated probe aFGF10 – biochemical, small-molecule microarray, fluorescence 635/667, stem cell growth factor project, primary screen (AID 1071); details: higher = more signal;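 also: score merges 667 nm spot intensity and signal to noise from triplicate slides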
[5] = molecular target: Neurogenic locus notch homolog protein 2 (Homo sapiens) (UniProt Q04721); test: small molecules binding Notch2 protein – biochemical, small-molecule microarray, 635 nm fluorescence, stem cell growth factors, primary screen (AID 1073); details: higher = more signal
Neurogenic locus notch homolog protein 2 (Homo sapiens), sequence (Q04721 whole entry, looked up, canonical isoform): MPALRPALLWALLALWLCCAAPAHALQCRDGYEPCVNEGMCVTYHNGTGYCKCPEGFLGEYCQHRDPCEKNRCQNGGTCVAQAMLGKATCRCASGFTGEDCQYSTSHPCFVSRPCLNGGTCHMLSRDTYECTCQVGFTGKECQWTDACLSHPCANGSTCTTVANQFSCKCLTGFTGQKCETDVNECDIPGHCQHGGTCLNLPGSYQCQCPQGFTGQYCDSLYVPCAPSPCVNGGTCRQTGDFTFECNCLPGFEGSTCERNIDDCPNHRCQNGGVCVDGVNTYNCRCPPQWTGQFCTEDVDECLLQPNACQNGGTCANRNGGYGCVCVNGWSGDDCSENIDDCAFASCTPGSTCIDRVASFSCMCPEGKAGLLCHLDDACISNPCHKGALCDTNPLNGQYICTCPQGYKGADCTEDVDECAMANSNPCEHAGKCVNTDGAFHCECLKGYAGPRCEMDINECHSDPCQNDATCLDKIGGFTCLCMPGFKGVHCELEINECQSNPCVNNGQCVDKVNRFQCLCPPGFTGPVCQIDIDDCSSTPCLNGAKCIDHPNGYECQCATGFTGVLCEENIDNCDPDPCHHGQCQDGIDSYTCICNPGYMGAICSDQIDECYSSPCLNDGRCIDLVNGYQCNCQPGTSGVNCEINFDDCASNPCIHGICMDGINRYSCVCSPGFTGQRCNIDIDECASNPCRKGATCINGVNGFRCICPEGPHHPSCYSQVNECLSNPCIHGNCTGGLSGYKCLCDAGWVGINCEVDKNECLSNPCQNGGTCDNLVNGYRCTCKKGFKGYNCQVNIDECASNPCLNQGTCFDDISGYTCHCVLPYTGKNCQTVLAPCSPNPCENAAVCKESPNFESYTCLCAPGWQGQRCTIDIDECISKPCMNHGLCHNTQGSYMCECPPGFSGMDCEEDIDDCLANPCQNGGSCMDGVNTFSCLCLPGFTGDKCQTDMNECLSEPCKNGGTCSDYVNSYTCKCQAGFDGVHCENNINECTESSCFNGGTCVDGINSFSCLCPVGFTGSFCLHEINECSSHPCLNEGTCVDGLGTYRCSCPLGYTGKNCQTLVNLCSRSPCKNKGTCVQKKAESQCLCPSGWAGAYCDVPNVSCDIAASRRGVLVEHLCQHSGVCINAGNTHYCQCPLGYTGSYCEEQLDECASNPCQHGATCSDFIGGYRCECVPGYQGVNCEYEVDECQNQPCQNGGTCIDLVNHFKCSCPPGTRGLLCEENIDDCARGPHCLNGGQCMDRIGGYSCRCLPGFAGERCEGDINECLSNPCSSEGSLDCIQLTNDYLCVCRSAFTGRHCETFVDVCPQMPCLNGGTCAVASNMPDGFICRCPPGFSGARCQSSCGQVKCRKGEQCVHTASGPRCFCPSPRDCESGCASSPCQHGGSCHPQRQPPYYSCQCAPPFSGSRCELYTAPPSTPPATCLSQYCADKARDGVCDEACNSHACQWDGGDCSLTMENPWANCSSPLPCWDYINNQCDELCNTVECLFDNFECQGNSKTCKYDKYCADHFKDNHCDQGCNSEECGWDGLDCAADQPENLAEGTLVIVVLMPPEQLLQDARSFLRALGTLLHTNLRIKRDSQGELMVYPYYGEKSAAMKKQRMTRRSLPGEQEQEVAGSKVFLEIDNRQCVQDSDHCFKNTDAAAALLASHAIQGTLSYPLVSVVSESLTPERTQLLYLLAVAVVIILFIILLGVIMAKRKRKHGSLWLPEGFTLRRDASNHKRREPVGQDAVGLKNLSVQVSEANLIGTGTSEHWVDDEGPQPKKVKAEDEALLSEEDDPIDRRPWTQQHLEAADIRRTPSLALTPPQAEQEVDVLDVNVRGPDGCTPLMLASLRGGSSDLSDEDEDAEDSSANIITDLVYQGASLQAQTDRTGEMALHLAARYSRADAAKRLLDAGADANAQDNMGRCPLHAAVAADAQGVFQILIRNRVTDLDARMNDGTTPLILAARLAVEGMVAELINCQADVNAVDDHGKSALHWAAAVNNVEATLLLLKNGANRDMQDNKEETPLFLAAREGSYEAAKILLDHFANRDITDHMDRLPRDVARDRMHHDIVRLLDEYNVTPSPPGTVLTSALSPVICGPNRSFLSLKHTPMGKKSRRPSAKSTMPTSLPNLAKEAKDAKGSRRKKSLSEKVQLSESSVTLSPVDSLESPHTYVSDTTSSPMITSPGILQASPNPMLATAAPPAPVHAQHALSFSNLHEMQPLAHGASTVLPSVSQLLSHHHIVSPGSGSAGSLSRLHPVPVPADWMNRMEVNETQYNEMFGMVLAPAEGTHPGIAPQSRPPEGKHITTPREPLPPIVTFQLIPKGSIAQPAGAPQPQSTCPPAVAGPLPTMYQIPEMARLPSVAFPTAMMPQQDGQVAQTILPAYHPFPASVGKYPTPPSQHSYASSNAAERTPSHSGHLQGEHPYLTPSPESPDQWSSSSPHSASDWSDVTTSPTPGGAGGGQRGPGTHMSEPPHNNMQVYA

[6] = molecular target: Pro-neuregulin-1, membrane-bound isoform (Homo sapiens) (UniProt Q02297); test: small molecules binding neuregulin-1 protein – biochemical, small-molecule microarray, fluorescence 635/667, psychiatric disease protein project, primary screen (AID 1075); details: NRG1 binding, 635 nm fluorescence, higher = more signal;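 also: score combines 667 nm spot fluorescence with signal to noise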
Pro-neuregulin-1, membrane-bound isoform (Homo sapiens), sequence (Q02297 whole entry, looked up, the tested form may be a part, canonical isoform): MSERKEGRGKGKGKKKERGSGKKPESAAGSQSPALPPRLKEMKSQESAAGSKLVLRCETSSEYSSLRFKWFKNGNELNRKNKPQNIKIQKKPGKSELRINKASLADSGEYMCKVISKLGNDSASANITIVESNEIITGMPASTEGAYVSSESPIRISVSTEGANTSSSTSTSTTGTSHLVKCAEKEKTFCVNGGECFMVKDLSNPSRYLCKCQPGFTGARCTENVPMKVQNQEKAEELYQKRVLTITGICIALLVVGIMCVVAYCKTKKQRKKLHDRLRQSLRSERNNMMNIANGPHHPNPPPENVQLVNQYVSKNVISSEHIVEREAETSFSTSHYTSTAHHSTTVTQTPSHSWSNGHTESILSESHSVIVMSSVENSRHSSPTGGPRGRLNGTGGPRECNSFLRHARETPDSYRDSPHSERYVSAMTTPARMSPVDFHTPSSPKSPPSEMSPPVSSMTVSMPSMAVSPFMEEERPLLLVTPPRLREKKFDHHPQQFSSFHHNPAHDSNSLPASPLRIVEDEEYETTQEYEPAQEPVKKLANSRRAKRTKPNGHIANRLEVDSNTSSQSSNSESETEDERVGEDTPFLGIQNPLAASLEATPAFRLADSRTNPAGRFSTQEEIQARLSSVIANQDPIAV

[7] = test system: Neuregulin-1 EGF-like domain; test: small molecules binding NRG1 EGF domain – biochemical, small-molecule microarray, 635 nm fluorescence, primary screen (AID 1081); details: higher = more signal;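 also: binding of the protein to compounds printed on small-molecule microarray slides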
[8] = FRG1 expression reporter modulators in myotubes – cell-based, C2C12 myotubes, firefly/Renilla luciferase, luminescence, FRG1 inhibition for FSHD, primary screen (AID 1084); details: FRG1 promoter luciferase, higher = more signal, called active from +8 up or from −8 down
[9] = small molecules captured by biotinylated probe aFST – biochemical, small-molecule microarray, fluorescence 635/667, stem cell growth factor project, primary screen (AID 1086); details: higher = more signal;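 also: score merges 667 nm fluorescence with signal-to-noise of each printed compound spot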
[10] = binders of probe aHhip on microarray, primary screen, stem cell growth factor project, biochemical, small-molecule microarray, fluorescence 635/667 (AID 1087); details: higher = more signal;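 also: score merges spot fluorescence at 667nm with spot signal to noise ratio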

| Structure (SMILES) | composite z-score [1] | composite z-score [2] | composite z-score [3] | composite z-score [4] | composite z-score [5] | composite z-score [6] | composite z-score [7] | z-score [8] | composite z-score [9] | composite z-score [10] |
| --- | --- | --- | --- | --- | --- | --- | --- | --- | --- | --- |
| O=C1c2ccccc2[C@@]2(Cc3ccccc3N(C3CC3)C2=O)[C@H](c2ccc(CO)cc2)N1Cc1ccccc1C(F)(F)F | 0.748 | -0.686 | -0.0507 | 0.157 | -1.11 | 0.809 | -0.0465 | -0.455 (inactive) | -0.0438 | 0.151 |
| O=C1C2=CC[C@H]3C(=O)N(Cc4ccc5c(c4)OCO5)C(=O)[C@H]3[C@H]2[C@H](O)[C@@H]2O[C@H]12 | -0.319 | 0.295 | -0.141 | 0.375 | 0.617 | -0.149 | -0.0029 | 0.593 (inactive) | 0.407 | -0.308 |
| CCOC(=O)[C@H](Cc1ccccc1)NC(=O)CCC1CC(OC(=O)NCc2ccc3c(c2)OCO3)CC2(CCCC(COC(=O)NCc3cccc(C(F)(F)F)c3)O2)O1 (stereo not given in full) | -0.353 | 0.226 | -0.0985 | 0.0907 | 0.981 | 0.0527 | 0.481 | -0.0878 (inactive) | 0.348 | -0.0645 |
| COCCCNC(=O)[C@@]1(CCS(=O)(=O)c2ccccc2)N=C(c2ccc(OCCCO)cc2)O[C@H]1c1ccccc1 | 0.958 | 1.5 | 0.378 | 1.18 | 0.674 | 1.25 | 1.31 | -1.23 (inactive) | 0.56 | 2.04 |
| NCCCCCNC(=O)[C@@H]1C[C@@H]2C(=O)N3CCC[C@H]3C(=O)N2[C@@H]1c1cccc(OCCO)c1 | 2.37 | 2.1 | 0.103 | 0.349 | 0.185 | 1.86 | 1.26 | 0.76 (inactive) | 1.68 | 0.309 |
| CC(C)[C@H](NC(=O)OC(C)(C)C)[C@@H](O)CC(=O)OC(C)(C)C | -0.273 | -0.584 | -0.116 | -0.267 | -0.756 | -0.739 | -1.18 | 0.0293 (inactive) | -0.357 | 0.0881 |
| COc1ccc(O[C@H]2C=C[C@@H](c3ccccc3)O[C@@H]2COC(=O)CCC(C)=NOC[C@@H](C)[C@H](OCc2ccccc2)C(C)C)cc1 | -0.404 | -0.48 | -0.171 | -0.14 | -1.1 | -1.09 | -1.02 | 0.696 (inactive) | -0.504 | -0.184 |
| [N-]=[N+]=Nc1ccccc1C[C@@]1(C(N)=O)N=C(c2ccc(OCCCO)cc2)O[C@@H]1c1ccccc1 | 1.57 | 0.49 | 0.0249 | 0.296 | 0.975 | 1.05 | 1.16 | 1.23 (inactive) | 0.784 | -0.181 |
| COCCNC(=O)OCC1CCCC2(CC(OC(=O)NCCc3ccc(F)cc3)CC(CCC(=O)N[C@@H](C)C(=O)OC)O2)O1 (stereo not given in full) | -0.576 | 0.37 | -0.132 | 0.632 | 1.1 | 0.511 | 0.777 | -0.0861 (inactive) | 0.347 | -0.196 |
| COc1ccc([Si](C)(C)[C@@H]2[C@@H](CC(=O)N3CCC[C@H]3CO)O[C@]3(C(=O)N(Cc4cccc(N5CCC5=O)c4)c4ccccc43)[C@H]2C)cc1 | -0.0723 | 0.461 | -0.0715 | 0.45 | 0.322 | 1.51 | 1.14 | -0.548 (inactive) | -0.187 | 0.107 |
| CCc1cc2c(nc1CC)CCN(CCC(C)=NOC(C)CN1CCCc3nc(C)c(C)cc31)C2 (stereo not given) | 0.271 | 1.29 | 0.131 | 0.16 | 1.35 | 0.408 | 1.17 | 1.04 (inactive) | 1.15 | 1.17 |
| CCOC(=O)[C@H](Cc1ccccc1)NC(=O)CCC1CC(OC(=O)NCc2ccc3c(c2)OCO3)CC2(CCCC(COC(=O)NCC3CCCCC3)O2)O1 (stereo not given in full) | -0.632 | 0.247 | -0.0775 | 0.256 | 1.19 | 0.306 | 1.04 | 1.2 (inactive) | 1.27 | -0.0994 |
| CO[C@H]1O[C@H](CO)[C@@H](OC(=O)Nc2ccc3c(c2)OCO3)[C@H](OC(=O)Nc2ccccc2-c2ccccc2)[C@@H]1OC(=O)Nc1ccccc1-c1ccccc1 | 0.0442 | -0.029 | -0.0238 | 1.13 | 1.57 | 0.985 | 1.17 | 1.36 (inactive) | 0.626 | 0.151 |
| COCCCNC(=O)[C@@]1(Sc2ccc(C)cc2)CC(=O)N(Cc2ccccc2)[C@@H]1c1ccc(CO)cc1I | 0.438 | 0.258 | 0.193 | -0.134 | -0.895 | 1.38 | -0.118 | -0.646 (inactive) | 0.458 | 0.0327 |
| CCN1C(=O)[C@H]2[C@H]3[C@H](O)[C@H](O)CC(=NOCc4ccccc4)[C@H]3CC[C@H]2C1=O | -0.5 | 0.391 | -0.116 | 0.611 | 0.262 | -0.0759 | -0.0363 | 0.273 (inactive) | 0.214 | -0.226 |
| C#CCCCON=C1C[C@@H](O)[C@@H](O)[C@@H]2[C@@H]3C(=O)N(CCC(=O)OCC)C(=O)[C@@H]3CC[C@@H]12 | 1.93 | 0.597 | -0.0505 | -0.0007 | -0.835 | 0.107 | -0.307 | 0.665 (inactive) | 0.63 | -0.12 |
| CCCC[C@@H]1C[C@H]1[C@@H](NS(=O)(=O)c1cccc2cccnc12)c1ccc(-c2ccccc2)cc1 | 0.682 | -0.165 | 0.0011 | 0.0132 | 0.523 | 0.071 | 0.918 | 0.448 (inactive) | 0.436 | -0.0123 |
